PG9 binder = PG9 antibody binding by small molecule | inhibition, % at 6.7 µM | TR-FRET gp120-PG9 antibody binding | AID 624416 | 360,000 tested, 0.43% active; in the data active = inhibition above about 8.5%
EP2 mod = modulates human prostaglandin E2 receptor EP2 signaling; P43116; EP2-expressing cells, cAMP HTRF FRET, PGE2 co-stimulation; induction, % at 25 µM; 260,000 tested, 0.83% active; AID 940;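 active = compounds whose cAMP rise, as percent of the full-agonist control response, exceeds 60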;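 note: rat C6 glioma line stably carrying human EP2 under a CMV promoter; the protocol text gives 20 µM as final concentration; 100% = response of wells given 1 µM PGE2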
Target sequence (P43116 whole entry, looked up): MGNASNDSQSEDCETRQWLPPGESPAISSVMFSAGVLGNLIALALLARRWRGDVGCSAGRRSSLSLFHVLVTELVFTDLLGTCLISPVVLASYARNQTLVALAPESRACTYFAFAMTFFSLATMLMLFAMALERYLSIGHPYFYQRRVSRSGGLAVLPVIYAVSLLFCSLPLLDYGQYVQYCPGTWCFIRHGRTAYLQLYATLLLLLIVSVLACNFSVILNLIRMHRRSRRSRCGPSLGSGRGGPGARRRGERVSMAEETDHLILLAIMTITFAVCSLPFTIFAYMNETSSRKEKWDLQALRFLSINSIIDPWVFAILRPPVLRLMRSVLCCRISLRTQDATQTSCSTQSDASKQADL
NR1D1 modulator = modulators of human Rev-erb alpha DNA binding. P20393. Rev-erbα–FITC-DNA binding, fluorescence polarization, 90 min. activity, % at 10 µM. 370,000 tested, 0.79% active;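 active = activity above about 14%, limit read from the data; passing the limit was not always enough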;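 note: 0% = DMSO wells with 35 nM protein and 100% = DMSO wells with 750 nM protein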
EP2 antag = inhibitors of human EP2 prostaglandin E2 receptor; P43116; C6 glioma cells expressing human EP2, cAMP TR-FRET; cells stimulated with saturating PGE2; inhibition, % at 25 µM; 260,000 tested, 0.52% active; AID 1422;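 active = percent inhibition above 40 after rounding to a whole number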;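 note: rat C6 glioma host cells with rolipram phosphodiesterase inhibitor present; the protocol text gives 20 µM as final concentration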
SKN-1 block = inhibitors of C. elegans SKN-1. 360,000 tested, 0.49% active. AID 624304. inhibition, % at 21.8 µM. C. elegans VP596 Pgst-4::GFP/RFP ratio, acrylamide-induced, 24 h;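 active = interference check ratio from 0.5 to 1.5 plus GFP to RFP signal ratio inhibition reaching or exceeding a fixed threshold, cut at about 30% in these data, passing the limit was not always enough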
RAM inhibit = inhibitors of the yeast RAM network; 190,000 tested, 1.8% active; inhibition, % at 50 µM; S. cerevisiae dse1pr::URA3 reporter, 5-FOA growth OD615, 2 d; analog-sensitive cbk1-as2 kinase mutant strain;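 active = inhibition above a set limit, 3 SD over mean compound inhibition, cut at about 8.4% in these data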;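 note: 0% = DMSO-only wells with no growth and 100% = 10 µM 1-NA-PP1 full growth; inhibition rescues growth on 5-FOA so higher OD means more RAM inhibition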
Numbers without * were called inactive; . = no result shown; ! = not active in a repeat. Rows were chosen to be rich in hits. Some 2.9% of all compounds tested hit in one or more screens of this group.

SMILES	PG9 binder	EP2 mod	NR1D1 modulator	EP2 antag	SKN-1 block	RAM inhibit
CCC(c1nnnn1C1CCCC1)N(Cc1ccco1)Cc1cc2cccc(C)c2[nH]c1=O (configuration not stated)	.	64.0*	.	7.0	.	.
C=CCNC(=O)CN1CCC(c2ccc(F)cc2)CC1	.	-23.9	.	7.2	.	.
O=C(O)c1ccc2c(c1)CCCN2	-3.1	16.4	-3.3	14.7	38.3*	.
CN=c1scc(-c2cccs2)n1/N=C/c1ccccc1O	-1.1	-62.9	5.5	7.2	10.2	8.9*
CCC(c1nnnn1C1CCCCC1)N(Cc1cc2c(C)ccc(C)c2[nH]c1=O)CC1CCCO1 (configuration not stated)	.	26.3	.	15.5	.	.
CC1CCCN(c2ccc(C(=O)NCc3ccc4c(c3)OCO4)cc2[N+](=O)[O-])C1 (configuration not stated)	0.0	-7.3	7.0	6.8	13.5	8.5*
O=C(O)c1cccc(Cn2c(Cl)c(/C=N/NC(=O)c3ccc(O)cc3)sc2=O)c1	0.3	61.4*	-1.6	3.3	-10.3	.
Cc1cccc(C)c1NC(=O)CSc1nnc(C2CC2)n1C	.	5.7	.	11.0	.	.
CCc1cc2cc3c(cc2n2c(=O)n(Cc4cccnc4)nc12)OCO3	.	15.8	.	6.9	.	.
CN(C1=C(NC(=O)c2ccccc2)C(=O)c2ccccc2C1=O)C1CCS(=O)(=O)C1 (configuration not stated)	-7.4	-59.0	-2.7	44.1*	-1.7	-0.1
COC(=O)[C@H](Cc1ccccc1)NC(=O)O[C@@H]1C(=O)c2cc(OC)ccc2O[C@H]1c1ccc(OC)c(Br)c1	.	11.8	.	.	.	10.6*
O=C(NCc1ccco1)c1sc2cc(Cl)ccc2c1Cl	0.4	-34.2	-0.1	1.5	38.5*	1.1
CNc1cncc(-c2cc(OC)ccc2OC)n1	-2.3	.	0.5	.	-3.7	.
O=C(COC(=O)/C=C/c1ccc(Cl)cc1)Nc1ccccc1-c1ccccc1	-1.3	-8.4	-4.3	8.2	3.9	8.7*
CCC(C)(C)n1nnnc1C(C(C)C)N(Cc1ccccc1)Cc1cc2ccc(C)cc2[nH]c1=O (configuration not stated)	.	28.9	.	3.7	.	.
C=CCSc1n[nH]c(-c2ccccc2)n1	0.1	10.3	5.3	11.4	14.9	-0.7
Cc1cc(Cl)ccc1N=c1ssnc1Cl	1.8	-54.7	6.2	76.5*	2.8	1.8
COc1ccc(Cn2nnnc2CN(Cc2cc3cc(C)c(C)cc3[nH]c2=O)CC2CCCO2)cc1 (configuration not stated)	.	6.1	.	8.1	.	.
CCn1c(=O)c(C(=O)NCc2ccc(OC)c(OC)c2)c(O)c2ccccc21	1.0	60.7*!	0.3	9.8	7.5	4.3
Cc1cc2cc(CNC(=O)C3CC3)ccc2n1C	0.6	21.3	-2.0	8.9	39.9*	-0.5
O=C(CNS(=O)(=O)c1cccc(Cl)c1)OCc1csc(-c2ccccc2)n1	-1.5	0.8	0.6	4.4	14.6	6.4
CCN(C(=O)C1CC1)c1nc(-c2ccc(Cl)cc2)cs1	.	25.0	.	6.2	.	.
O=S1(=O)c2ccccc2N=NN1Cc1ccc(Cl)cc1	-1.7	-22.8	1.0	42.6*	14.1	0.9
CCCC(c1nnnn1C(C)(C)C)N(Cc1ccc(C)cc1)Cc1cc2cc(C)ccc2[nH]c1=O (configuration not stated)	.	22.1	.	6.1	.	.
CCN1/C(=C/c2ccc3ccccc3[n+]2C)Sc2cc(C)ccc21	.	-55.5	.	51.9*	.	.
SMILES	PG9 binder	EP2 mod	NR1D1 modulator	EP2 antag	SKN-1 block	RAM inhibit
CN(Cc1ccccc1)c1nc(-c2ccc([N+](=O)[O-])cc2)nc2ccccc12	-0.8	63.8*	-5.3	4.0	5.7	6.0
CCC(CO)NCc1ccc2c(c1)OCO2 (configuration not stated)	.	-71.4	.	15.1	.	.
COC(=O)c1ccc(-c2ccco2)n1Cc1cc(C)ccc1C	1.0	62.3*	5.8	5.9	5.8	1.3
Cc1ccccc1NC1=NS(=O)(=O)c2ccccc21	-0.6	25.4	-1.4	-1.8	3.9	0.6
COc1ccc(CN(Cc2cc3cc(C)ccc3[nH]c2=O)C(=O)C2CCCO2)cc1 (configuration not stated)	.	-41.1	.	12.7	.	.
CC(/C=N/NC(=O)Cn1nnc(N)n1)=C\c1ccc(C(C)C)cc1	-2.3	89.2*	1.1	2.5	0.3	.
COc1ccccc1NC(=O)C(=O)NCc1ccccc1Cl	0.1	-33.7	4.7	9.4	4.4	8.7*
CCOC(=O)c1ccccc1NC(=O)Cc1ccccc1OC	2.5	61.7*	0.7	0.5	50.3*	0.0
COc1ccc(C(C)=O)cc1COC(=O)c1cnc(Cl)c(Cl)c1	0.8	-0.9	3.9	7.6	-4.2	9.9*
CO/N=C\C(=N\Nc1ccc(OC)cc1)C(=O)c1ccccc1	-1.1	61.9*	2.3	10.9	-1.7	5.0
COc1ccc(OC)c(C(C)NC(=O)Cn2ncn3c(cc4ccsc43)c2=O)c1 (configuration not stated)	.	-2.6	.	11.0	.	.
CN(C)S(=O)(=O)c1ccc(Nc2ccc(O)c3c2C(=O)c2c([N+](=O)[O-])ccc(O)c2C3=O)cc1	.	-34.0	.	58.8*	.	.
N#C/C(=C\c1ccc(F)cc1)c1nc(-c2ccco2)cs1	-1.6	60.9*	1.0	9.0	60.2*	5.7
O=C(NC(=S)NCCN1CCOCC1)c1ccccc1Cl	-0.7	64.3*	-1.1	7.1	-15.7	1.1
CC1(C)CC(=O)C2=C(C1)NC(=O)CC2c1ccccc1Cl (configuration not stated)	.	-10.4	.	6.5	.	.
CCOc1ccc(CNC2(c3ccc(OC)cc3)CC2)cc1Cn1ccnc1	.	-40.3	.	8.7	.	.
C=CCNC1=C(Cl)C(=O)N(c2ccccc2Cl)C1=O	1.2	18.4	-4.5	-0.6	18.3	8.9*
Nc1ncnc2c1ncn2[C@@H]1O[C@H](COP(=O)(O)OP(=O)(O)OP(=O)(O)O)[C@@H](O)[C@H]1O	-0.7	.	-0.4	.	-1.7	.
Cc1cc(=O)n2[nH]c(=O)c(N=Nc3ccccc3)c2[nH]1	-11.5	24.4	7.7	20.2	7.1	0.3
COc1ccccc1N(CC(O)COc1ccccc1C)S(=O)(=O)c1ccccc1 (configuration not stated)	-2.0	59.8	0.8	4.6	1.3	9.7*
CC1CCCN(c2c([N+](=O)[O-])cc(C(=O)O)cc2[N+](=O)[O-])C1 (configuration not stated)	-0.3	13.4	1.0	7.9	6.7	-2.0
COc1ccc(C(=O)OCc2cc(=O)oc3cc(C)ccc23)cc1S(=O)(=O)N1CCOCC1	-0.1	.	-3.4	.	7.1	.
Cc1ccc(N=c2ssnc2Cl)cc1	1.8	-46.9	4.5	134.3*	8.8	-1.3
C=CCOc1cccc(C2/C(=C(\O)c3ccc4c(c3)OCCO4)C(=O)C(=O)N2Cc2cccnc2)c1 (configuration not stated)	13.6*	.	2.2	.	8.6	.
CN(CCOc1ccccc1)C(=O)c1cc(-c2ccccn2)n[nH]1	.	-18.6	.	12.6	.	.

Assay outcomes: PubChem BioAssay, several laboratories
